Source: PubChem BioAssay
Six1-Eya2 blk – Six1/Eya2 interaction inhibition; Q15475+O00167; AlphaScreen GST-Six1/His-Eya2 binding, biochemical; stronger effect = lower value; activity change, % (no concentration beside the values); hit rate 0.56% among 360,000; AID 651725; in the data active = activity change below about -65%; inconclusive = mostly about -30% to -63%; note: % is set by controls: 0 for no effect and ±100 for the full control effect
Target sequence (O00167 whole entry, looked up): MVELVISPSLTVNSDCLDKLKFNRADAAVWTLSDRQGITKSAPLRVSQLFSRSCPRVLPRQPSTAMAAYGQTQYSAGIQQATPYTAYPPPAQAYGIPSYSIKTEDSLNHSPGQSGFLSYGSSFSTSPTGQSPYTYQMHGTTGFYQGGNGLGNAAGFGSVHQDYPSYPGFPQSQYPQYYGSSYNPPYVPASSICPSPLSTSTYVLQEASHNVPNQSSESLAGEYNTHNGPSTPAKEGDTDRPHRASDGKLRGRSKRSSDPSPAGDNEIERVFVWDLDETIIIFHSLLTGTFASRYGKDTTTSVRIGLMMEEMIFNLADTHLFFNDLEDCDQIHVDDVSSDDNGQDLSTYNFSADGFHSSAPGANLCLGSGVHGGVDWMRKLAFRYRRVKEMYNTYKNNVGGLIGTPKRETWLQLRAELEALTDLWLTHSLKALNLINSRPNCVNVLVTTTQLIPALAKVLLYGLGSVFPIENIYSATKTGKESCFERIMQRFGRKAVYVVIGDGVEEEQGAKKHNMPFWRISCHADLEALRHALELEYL
Target sequence (Q15475 whole entry, looked up): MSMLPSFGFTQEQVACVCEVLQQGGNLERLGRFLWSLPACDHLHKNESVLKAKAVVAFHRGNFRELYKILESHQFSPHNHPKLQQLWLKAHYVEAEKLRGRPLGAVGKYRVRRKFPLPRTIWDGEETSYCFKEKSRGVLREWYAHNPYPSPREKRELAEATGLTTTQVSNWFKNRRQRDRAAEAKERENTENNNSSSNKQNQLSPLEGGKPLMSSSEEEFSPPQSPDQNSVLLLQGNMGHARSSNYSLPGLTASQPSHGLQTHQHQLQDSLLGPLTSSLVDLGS
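AlphaScreen with GST-Six1 and His-Eya2 (5X mix: 250 nM and 500 nM), glutathione donor and nickel acceptor beads; buffer 50 mM Tris pH 8.0, 300 mM NaCl, 1 mM TCEP; 1 h at 37 C in the dark.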
p53 reactivation – restores transcriptional activity of mutant p53; H1299 p53-A138V BP100-luciferase reporter, luminescence, 24 h; Potency, µM (top dose mostly 92.2 µM), inactives show at the highest dose activity change, positive = activation, hits mostly activators; hit rate 0.063% among 320,000; note: potency is the fitted concentration of half-maximal effect; % of control where 0% means no effect; nearly all actives have a fitted effect of over 45% in size
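H1299 (p53-null), stable ts p53-A138V + BP100-Luc; 1000 cells/well, Opti-MEM/10% FBS; cpd 4 pt, 1:5; 24 h, 37 deg C, 5% CO2; detection reagent 10 min RT; luminescence.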
RORgamma inh – blocks mouse ROR gamma transcriptional activity. P51450. Drosophila S2 Gal4-RORgamma UAS-luciferase reporter, 20 h. Potency, µM (highest dose often 53.6 µM), without a hit: at the highest dose activity change, negative = inhibition, usual class: inhibitors. hit rate 5.4% among 310,000. AID 2551; note: potency is the fitted concentration of half-maximal effect; % is set by controls: 0 for no effect and ±100 for the full control effect; nearly all actives have a fitted effect of over 60% in size
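Schneider cells (Drosophila), stable Gal4 DBD–ROR gamma + UAS-luc; 1 hr cmpd preincubation; Cu2+ induction 700 uM final; 20 hr ambient; luminescence.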
CtBP-E1A inh – inhibitors of CtBP/E1A interaction; AID 651724; activity change, % (concentration not given with the values); hit rate 0.49% among 340,000; AlphaScreen GST-E1A/His-CtBP binding, 1536-well; stronger effect = lower value; in the data active = activity change below about -65%; inconclusive = mostly about -30% to -63%; note: % is set by controls: 0 for no effect and ±100 for the full control effect
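Protein mix (5X: 125 nM each GST-E1A, His-CtBP) was incubated with pinned compound 2 h at 37 deg C in dark, in 50 mM Tris pH 8.0 buffer with 300 mM NaCl. Glutathione donor and nickel acceptor beads followed; AlphaScreen signal read after 1 h.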
Gal4-VP16 FLuc – Gal4-VP16 reporter inhibition counter-screen | hit rate 3.5% among 310,000 | Drosophila S2 Gal4-VP16 UAS-luciferase, luminescence, 20 h | Potency, µM (doses to about 53.6 µM), without a hit: top-dose activity, negative = inhibition, usual class: inhibitors;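 note: Gal4-VP16 expression switched on by copper sulfate through the metallothionein promoter; potency is the fitted concentration of half-maximal effect; % is set by controls: 0 for no effect and ±100 for the full control effect; nearly all actives have a fitted effect of over 50% in size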
Numbers without * were called inactive; ? = inconclusive; nt = not tested or not shown; [ ] = another dose, or the depositor's remark. Compounds with a hit are over-represented: about 5.4% of the library has one in this group of screens. Unless noted, calls come from the whole dose curve; as a rule, active = well fitted curve in the direction sought with a large enough effect; inconclusive = small, poorly fitted or top-dose-only effect, or another doubt; inactive = no such curve, though single readings can be large; an effect the other way counts as inactive or inconclusive.

SMILES | Six1-Eya2 blk | p53 reactivation | RORgamma inh | CtBP-E1A inh | Gal4-VP16 FLuc
C#CC(=O)N(c1cc(OC)ccc1OC)C(C(=O)NC1CCCC1)c1cccs1 (configuration not stated) | 1 | -11% | 4.5µM* | -11 | 7.1µM*
CCn1cc(C2=NC(CC(C)C)CO2)c2ccccc21 (configuration not stated) | 3 | 3% | 4µM* | 2 | ?
O=C1[C@@H]2[C@@H]3C[C@@H]([C@H]4ON=C(c5ccc(Cl)cc5)[C@@H]34)[C@@H]2C(=O)N1C1CCCCC1 | -2 | 11% | ? | -20 | ?
C[C@@H]1CC2C3CCC4=CC(=O)C=C[C@]4(C)[C@@]3(F)[C@@H](O)C[C@]2(C)[C@@]1(O)C(=O)COC(=O)c1cccc(S(=O)(=O)O)c1 (some centres not stated) | nt | nt | 22% | nt | 6%
CCOC(=O)c1ccc(NC(=O)c2nc[nH]c2C(=O)NCCCCNC(=O)c2[nH]cnc2C(=O)Nc2ccc(C(=O)OCC)cc2)cc1 | 12 | -10% | nt | 4 | nt
CCS(=O)(=O)N1Cc2ccccc2CC1C(=O)Nc1nnc(SCc2c(Cl)cccc2Cl)s1 (configuration not stated) | -7 | 6% | 5µM* | -5 | 6.3µM*
S=C(Nc1ccccc1)N1CCN(Cc2ccccc2)CC1 | -10 | 0% | ? | 4 | ?
Cc1ccc(/C=N/Nc2ccccn2)s1 | -3 | ? | ? | -21 | 11µM*
CCN(CC)CCNC(=O)c1ccc(NC(=O)c2ccc(-n3cncn3)c([N+](=O)[O-])c2)cc1 | 14 | nt | nt | 0 | nt
COc1cccc2sc(Nc3nc(-c4cc5ccccc5oc4=O)cs3)nc12 | 18 | -16% | ? | -23 | ?
COC(=O)[C@H](Cc1ccccc1)NC(=O)O[C@@H]1C(=O)c2cc(OC)ccc2O[C@H]1c1cccc(OC)c1 | nt | nt | 22% | nt | -24%
COc1ccccc1-n1c(C)nc2cc(C(=O)NCCN3CCOCC3)ccc21 | 1 | -2% | -5% | nt | -4%
N/C(=N\OC(=O)c1ccc(Br)o1)c1ccccn1 | 9 | -1% | 11µM* | -3 | -2%
CC(C)(C)c1ccc(C(=O)NC(=S)N2CCOCC2)cc1 | 9 | 25% | 1.1µM* | 7 | 1µM*
COc1ccc(NC(=S)Nc2cc(C)ccn2)c(OC)c1 | -8 | ? | 6.3µM* | -8 | 3.2µM*
CC(=O)c1ccc(NC(=S)Nc2ccc(N3CCOCC3)cc2)cc1 | -5 | 1% | -23% | -11 | -10%
COc1ccccc1CNC(=O)COC(=O)c1nccnc1N | 1 | -10% | 1% | -2 | 6%
CCOC(=O)Cc1c(C)nc2c(-c3ccccc3)c[nH]n2c1=O | -6 | -12% | 7.9µM* | -1 | -7%[0.365 µM]
COc1cccc(N2C(=O)/C(=C\c3cccs3)NC2=S)c1 | 2 | 5% | 10µM* | nt | ?
O=C(O)CCC(=O)Nc1ccc(N2CCCCCC2)cc1 | 6 | -4% | 2.5µM* | -12 | -25%
COc1ccccc1NC(=O)c1cc2ccc(O)cc2o/c1=N\O | -22 | ? | 0.89µM* | -24 | 2.2µM*
CCOc1ccc(NC(=S)N2CCN(C/C=C/c3ccccc3)CC2)cc1 | -21 | 17% | 14µM* | -3 | ?
CCCN(CCC)c1nc(N)nc(-c2cc(Cl)ccc2OC)n1 | 5 | -1% | 16µM* | 0 | -11%
O=C(NC(O)C(=O)c1ccccc1)c1ccccn1 (configuration not stated) | 0 | -1% | -26% | 11 | -13%
O=C(CSc1cn[nH]n1)Nc1ccccc1C(=O)O | 2 | 4% | 0% | 3 | 6%
SMILES | Six1-Eya2 blk | p53 reactivation | RORgamma inh | CtBP-E1A inh | Gal4-VP16 FLuc
CC1=CN2C(=N)/C(=C/c3ccc(Sc4ccc(C)cc4)o3)C(=O)N=C2S1 | -25 | 25% | 2.2µM* | -21 | 4µM*
COc1ccc(NC(=S)Nc2ccc(OC)cc2OC)c(OC)c1 | -5 | -6% | ? | -3 | ?
CC(C)CC(=O)NC(NC(=S)Nc1sc2c(c1C#N)CCCC2)C(Cl)(Cl)Cl (configuration not stated) | -8 | 8% | 10µM* | -8 | ?
CC(C)NC(=S)N/N=C/C1=CCC2CC1C2(C)C (configuration not stated) | -9 | 9% | 0.79µM* | -3 | 1.8µM*
O=C(NCc1ccco1)C1(S(=O)(=O)c2ccccc2)CC=CC1 | 5 | 11% | 0% | 3 | -9%
CCN(CC(=O)NC(C)C)Cc1nc2sc3c(c2c(=O)[nH]1)CCC3 | -1 | 0% | 1.1µM* | -17 | 4.5µM*
Cc1onc(-c2ccccc2Cl)c1C(=O)N/N=C(\N)COc1ccc(Cl)cc1 | -5 | -4% | 0.45µM* | 5 | 1µM*
Nc1nc(CN2CCN(Cc3ccccc3)CC2)nc(N2CCCc3ccccc32)n1 | -5 | 10% | 10µM* | -10 | -6%
COc1ccc(Cc2[nH]n3c(=O)cc(C(C)C)nc3c2-c2ccccc2)cc1 | 1 | 10% | 3.5µM* | 2 | 10µM*
COC(=O)Cc1[nH]n(-c2nc3ccccc3s2)c(=O)c1C(C)=Nc1ccc(C)cc1 | -5 | -6% | ? | -1 | -22%
N#CC1=C(N)Oc2n[nH]c(-c3cccs3)c2C1c1ccncc1 (configuration not stated) | -9 | -6% | -7% | -5 | 3%
COC(=O)CCC(=O)NNC(=O)CCCOc1ccc(Cl)cc1Cl | -2 | 1% | 12% | 5 | ?
C#CCCCO/N=C1/C[C@@H](O)[C@@H](O)[C@@H]2[C@@H]3C(=O)N(c4cccc(Oc5ccccc5)c4)C(=O)[C@H]3CC[C@H]12 | nt | nt | 12%[10 µM] | nt | -3%[10 µM]
O=C1CSC(=S)N1/N=C/c1cc(Br)ccc1O | nt | 8% | 11µM* | nt | ?
O=C(c1ccccc1)N1CCN(C2CCCCCC2)CC1 | 10 | 15% | -1% | -1 | 0%
CO/N=C(/C(=O)N[C@H]1C(=O)N2C(C(=O)O)=C(COC(C)=O)CSC12)c1csc(N)n1 (some centres not stated) | nt | nt | -14% | nt | -1%
C=CC1=C(C(=O)O)N2C(=O)[C@@H](NC(=O)/C(=N\O)c3csc(N)n3)[C@H]2SC1 (stereo in doubt) | -90* | nt | nt | -85* | nt
CC1=C(C(=O)OCc2ccccc2)C(c2ccc3ccccc3c2)NC(=O)N1CCCC(=O)O (configuration not stated) | 2 | 1% | 11µM* | 0 | -4%
N#Cc1ccc(Oc2ccc(S(=O)(=O)N3CCOCC3)cn2)cc1 | 1 | -5% | nt | 6 | nt
Cc1ccc(C(c2nnnn2CCc2ccccc2)N2CCC(C)CC2)cc1 (configuration not stated) | 11 | 9% | ? | -2 | 14µM*
COc1cc2[nH]c(=S)n(C3CCN(Cc4ccccc4)CC3)c(=O)c2cc1OC | -7 | -4% | ? | 3 | ?
Nc1cc(=O)nc(SCC(=O)Nc2ccccc2Cl)n1-c1ccccc1 | 0 | 0% | 18% | nt | -6%
Cc1ccc(S(=O)(=O)N2CCCC(C(=O)NCc3ccccn3)C2)cc1 (configuration not stated) | 9 | -7% | 69% | -2 | 5%
CCCCC(=O)Nc1ccc(C(=O)Nc2ccc(S(=O)(=O)Nc3ccc(C)cc3)cc2)cc1 | 8 | -4% | ? | -5 | 11µM*
NNC(=S)Nc1c(F)cc(F)cc1Br | -1 | -2% | 4µM* | -23 | ?
COc1ccc(CCNC(=O)c2cccc(S(=O)(=O)N3CCOCC3)c2)cc1OC | 0 | 0% | nt | -2 | nt
CCOc1ccc(CCNC(=O)CCNS(=O)(=O)c2ccc(Br)cc2)cc1OCC | 4 | -5% | -4% | 2 | 1%
